Test systems include NCI-H23 lung; NCI-H226 lung; NCI-H322M lung; HOP-62 NSCLC; NCI-H460 lung; HOP-92 NSCLC; NCI-H522 lung; A549/ATCC NSCLC; 786-0 renal; COLO 205 colon; DU-145 prostate; MALME-3M melanoma; MDA-MB-231 breast; RXF 393 renal; SF-268 CNS; SF-295 CNS; SF-539 CNS; UACC-257 melanoma; M14 melanoma; K-562 leukemia.
What all share (test): NCI-60 one-dose screen, 48 h (100 = growth as untreated, 0 = no growth, -100 = all killed)
Conditions in all cases: 10 µM unless noted

This is part of a sample that, as a whole, favours compounds with a hit. Of some 83,000 tested, about 20% had one in any assay.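 Percent growth is the endpoint: 0 to 100 indicates growth inhibition (40 means 60% inhibition), 0 means no net growth, and negative values indicate cell death.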 Unmarked numbers belong to inactive results. Active and inactive are the calls of the source. Rule for the calls: active = growth percent below 10; inactive = the rest.

These results are taken from PubChem BioAssay (NCI).

With `O=C(Nc1ccc(Cl)c(Cl)c1)Nc1ccc(Cl)c([N+](=O)[O-])c1`, the growth in the assay on NCI-H23 lung is -14.4% (active); in the assay with NCI-H226 lung, 1.2% (active); in the assay with NCI-H322M lung, 6.27% (active); in the assay with HOP-62 NSCLC, -3.52% (active); with NCI-H460 lung, 1.62% (active); in the assay on HOP-92 NSCLC it was -23.2% (active). Moreover, the growth in the assay on NCI-H522 lung was -12.7% (active); in the assay with A549/ATCC NSCLC it was 4.45% (active); with 786-0 renal, 7.48% (active); in the assay with COLO 205 colon, -80% (active); with DU-145 prostate, 18%; with MALME-3M melanoma, -12.3% (active). Besides, the growth in the assay on MDA-MB-231 breast is -62.6% (active); in the assay with RXF 393 renal it was -11.8% (active); with SF-268 CNS, 14.1%; with SF-295 CNS, -26.6% (active); with SF-539 CNS it was 8.74% (active); with UACC-257 melanoma, -8.5% (active). Besides, the growth with M14 melanoma was 0.455% (active).

Consider `CCOc1ccc(Cc2nccc3cc(OCC)c(OCC)cc23)cc1OCC`, for which the growth in the assay on NCI-H23 lung is 34%; in the assay on NCI-H226 lung it was 73.3%; in the assay on NCI-H322M lung, 66.8%; in the assay on HOP-62 NSCLC, 67.7%; with NCI-H460 lung it was 48%; in the assay with HOP-92 NSCLC, 52%. The growth is 56.4% in the assay with NCI-H522 lung; 64.6% in the assay with A549/ATCC NSCLC; 64.8% in the assay with 786-0 renal; 76.2% in the assay with COLO 205 colon; 77.2% with DU-145 prostate; 14.3% in the assay with K-562 leukemia. Further, the growth in the assay with MALME-3M melanoma is 80.2%; in the assay on MDA-MB-231 breast, 53.2%; in the assay with SF-268 CNS, 78%; in the assay with SF-295 CNS, 28%; with SF-539 CNS it was 65.9%; with UACC-257 melanoma it was 69%. Also, the growth in the assay on M14 melanoma is 70.8%.

Turning to `NC(CSC(c1ccccc1)(c1ccccc1)c1ccc(F)cc1)C(=O)O` (stereo not drawn), the growth in the assay on NCI-H23 lung is 14.4%; in the assay on NCI-H226 lung, 61.8%; in the assay with NCI-H322M lung, 28.7%; in the assay on HOP-62 NSCLC, -28.7% (active); in the assay on NCI-H460 lung, 2.02% (active); in the assay with HOP-92 NSCLC, -24.3% (active). Also, the growth in the assay with NCI-H522 lung was -59.1% (active); in the assay on A549/ATCC NSCLC it was 11.7%; in the assay on 786-0 renal, -50.8% (active); in the assay on COLO 205 colon, 5.57% (active); in the assay with DU-145 prostate, -40.3% (active); with K-562 leukemia, -4.92% (active). Besides, the growth with MALME-3M melanoma is 30.6%; in the assay on MDA-MB-231 breast, -18.6% (active); in the assay on SF-268 CNS, 24.4%; in the assay on SF-295 CNS, 0.119% (active); with SF-539 CNS it was -7.79% (active); in the assay on UACC-257 melanoma, -15.2% (active). For the same molecule, the growth in the assay with M14 melanoma was -55.4% (active).

With `O=C(O)c1ccc2nc(-c3ccc(OCCCCCOc4ccc(-c5nc6ccc(C(=O)O)cc6[nH]5)cc4)cc3)[nH]c2c1`, the growth was 46% with NCI-H23 lung; 63.4% with NCI-H226 lung; 91.5% in the assay on NCI-H322M lung; 91.9% in the assay with HOP-62 NSCLC; 109% with NCI-H460 lung; 100% in the assay on HOP-92 NSCLC. Further, the growth with NCI-H522 lung was 92.8%; with A549/ATCC NSCLC, 81.7%; in the assay with 786-0 renal it was -20.8% (active); with COLO 205 colon it was 8.79% (active); with DU-145 prostate, 120%; in the assay on K-562 leukemia, 77.6%. Moreover, the growth is 173% in the assay on MALME-3M melanoma; 105% with MDA-MB-231 breast; -11.8% (active) in the assay on RXF 393 renal; 156% in the assay with SF-268 CNS; 123% in the assay on SF-295 CNS; 108% in the assay on SF-539 CNS. Besides, the growth in the assay on UACC-257 melanoma is 78.8%; in the assay with M14 melanoma, 94.1%.

For the molecule `O=C1CN(CCN2CC(=O)NC(=O)C2)CC(=O)N1`, the growth in the assay on NCI-H23 lung was 95.9%; in the assay on NCI-H226 lung it was 94.7%; in the assay on NCI-H322M lung it was 84.3%; with HOP-62 NSCLC, 93.4%; in the assay with NCI-H460 lung it was 117%; with HOP-92 NSCLC it was 72.3%. Also, the growth in the assay with NCI-H522 lung is 97.1%; in the assay with A549/ATCC NSCLC, 101%; in the assay with 786-0 renal, 97.1%; with COLO 205 colon, 118%; in the assay with DU-145 prostate, 90.7%; with K-562 leukemia it was 106%. For the same molecule, the growth in the assay on MALME-3M melanoma was 94.5%; in the assay on MDA-MB-231 breast, 102%; in the assay with SF-268 CNS, 108%; in the assay with SF-295 CNS, 85.9%; in the assay with SF-539 CNS it was 118%; with UACC-257 melanoma it was 104%. Further, in the assay with M14 melanoma, the growth is 94.8%.

As to `COc1ccc2c(c1)nnn1c3ncccc3c(N=O)c21`, the growth with NCI-H23 lung was -23.8% (active); in the assay with NCI-H226 lung it was -57.7% (active); in the assay on NCI-H322M lung, 31%; with HOP-62 NSCLC it was -41.7% (active); with NCI-H460 lung it was -70% (active); in the assay on HOP-92 NSCLC it was -49.2% (active). In addition, the growth with NCI-H522 lung is -85.7% (active); with A549/ATCC NSCLC, 6.65% (active); with 786-0 renal, -63.1% (active); with COLO 205 colon, -61% (active); in the assay on DU-145 prostate, -56.1% (active); in the assay on K-562 leukemia, -75% (active). The growth in the assay on MALME-3M melanoma was -8.37% (active); with MDA-MB-231 breast it was -31.2% (active); in the assay on SF-268 CNS it was -50.4% (active); in the assay on SF-295 CNS it was 24.2%; in the assay on SF-539 CNS, -71.2% (active); in the assay on UACC-257 melanoma, -10% (active). Besides, in the assay with M14 melanoma, the growth is -67.5% (active).

For `Cc1cc(NCCN(C(C)C)C(C)C)nc(/N=C(\N)Nc2ccc(Cl)c(C(F)(F)F)c2)n1`, the growth with NCI-H23 lung is -67.1% (active); with NCI-H226 lung it was -32.1% (active); in the assay with NCI-H322M lung, -51.9% (active); in the assay with HOP-62 NSCLC it was -95.4% (active); in the assay with NCI-H460 lung, -84.7% (active); in the assay on HOP-92 NSCLC, -93.5% (active). Moreover, the growth was -81.1% (active) in the assay with NCI-H522 lung; -89.5% (active) in the assay on A549/ATCC NSCLC; -99.7% (active) in the assay on 786-0 renal; -71.3% (active) in the assay on COLO 205 colon; -29.5% (active) in the assay on DU-145 prostate; -100% (active) in the assay with K-562 leukemia. Moreover, the growth was -74.5% (active) with MALME-3M melanoma; -65.1% (active) in the assay on MDA-MB-231 breast; -85% (active) with SF-268 CNS; -77.8% (active) in the assay with SF-295 CNS; -97.8% (active) in the assay with SF-539 CNS; -95.3% (active) in the assay on UACC-257 melanoma. Besides, in the assay on M14 melanoma, the growth is -89.8% (active).

`C=C1C(=O)O[C@H]2[C@H]1CC/C(CNC(=O)/C1=C/CC[C@@]3(C)O[C@H]3[C@H]3OC(=O)C(=C)[C@@H]3CC1)=C\CC[C@@]1(C)O[C@@H]21`: the growth in the assay on NCI-H23 lung was 99.6%; with NCI-H226 lung, 92.4%; in the assay on NCI-H322M lung, 96%; in the assay on HOP-62 NSCLC, 93.8%; in the assay on NCI-H460 lung, 104%; in the assay on HOP-92 NSCLC, 84.5%. Moreover, the growth in the assay with NCI-H522 lung is -28.3% (active); with A549/ATCC NSCLC it was 91%; in the assay on 786-0 renal, 93.1%; in the assay with COLO 205 colon it was 71.8%; in the assay with DU-145 prostate, 105%; in the assay with MALME-3M melanoma it was 104%. Moreover, the growth is 102% with MDA-MB-231 breast; 99.3% in the assay on RXF 393 renal; 98.5% in the assay with SF-268 CNS; 97.6% with SF-295 CNS; 95.6% in the assay with SF-539 CNS; 79.9% in the assay with UACC-257 melanoma. For the same molecule, the growth in the assay with M14 melanoma is 95.2%.
